From PubChem BioAssay (EPA / NIEHS)
Activity calls are given as the source filed them. Rule for the calls: active = hit-call score of the fitted dose curve at least 0.9, where 1 is the maximum; inactive = score below 0.9.

Experiments:
Details in all cases: mRNA level, 48 h; actives raise or lower the signal
[1] = read-out: NAD(P)H dehydrogenase [quinone] 1 (NQO1), NQO1 (gene 1728); experiment: LTEA_HepaRG_NQO1: Life Technologies and Expression Analysis (LTEA) Assay for NAD(P)H dehydrogenase [quinone] 1 (NQO1) using HepaRG (AID 2283526)
Method in brief: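 NQO1 transcript induction or loss measured by TaqMan qRT-PCR, referenced to three housekeeping genes and fitted bidirectionally against 0.5% DMSO. HepaRG cultures exposed 48 h, duplicate, eight-point half-log series, top 100 uM.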

[2] = read-out: Nuclear factor erythroid 2-related factor 2 (Homo sapiens) (UniProt Q16236); experiment: LTEA_HepaRG_NFE2L2: Life Technologies and Expression Analysis (LTEA) Assay for Nuclear factor erythroid 2-related factor 2 (NFE2L2) Transcription Factor using HepaRG (AID 2283527)
Method in brief: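 Human liver HepaRG line treated in duplicate for 48 h with an eight-point series topping at 100 uM. Gene expression of NFE2L2 by qRT-PCR, bidirectionally fitted against the vehicle control.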

[3] = read-out: succinate dehydrogenase complex iron sulfur subunit B (SDHB), SDHB (gene 6390); experiment: LTEA_HepaRG_SDHB: Life Technologies and Expression Analysis (LTEA) Assay for succinate dehydrogenase complex iron sulfur subunit B (SDHB) using HepaRG (AID 2283528)
Method in brief: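 SDHB transcript level read by TaqMan qRT-PCR, housekeeping-normalised (ACTB, GAPDH, POLR2A), after 48 h chemical treatment of plated HepaRG cells; eight concentrations top 100 uM, half-log steps, 0.5% DMSO, duplicates; fitted both directions against DMSO.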

[4] = read-out: Signal transducer and activator of transcription 3 (Homo sapiens) (UniProt P40763); experiment: LTEA_HepaRG_STAT3: Life Technologies and Expression Analysis (LTEA) Assay for Signal transducer and activator of transcription (STAT3) using HepaRG (AID 2283529)
Method in brief: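 In this transcriptional endpoint, HepaRG cultures receive test chemicals at up to 100 uM for 48 h, tested in duplicate. STAT3 mRNA is normalized to ACTB, GAPDH and POLR2A.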

[5] = read-out: solute carrier (SLCO1B1), SLCO1B1 (gene 10599); experiment: LTEA_HepaRG_SLCO1B1: Life Technologies and Expression Analysis (LTEA) Assay for solute carrier (SLCO1B1) using HepaRG (AID 2283530)
Method in brief: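 SLCO1B1 transcript read by qRT-PCR (Fluidigm arrays), normalized to three housekeeping genes, after 48 h chemical exposure of HepaRG cells; bidirectional concentration-response fitting versus 0.5% DMSO baseline. Eight-point half-log series, maximum 100 uM.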

[6] = read-out: sulfotransferase 2A1 (SULT2A1), SULT2A1 (gene 6822); experiment: LTEA_HepaRG_SULT2A1: Life Technologies and Expression Analysis (LTEA) Assay for sulfotransferase 2A1 (SULT2A1) using HepaRG (AID 2283531)
Method in brief: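 HepaRG, 48 h chemical exposure, 8-pt half-log curve from 100 uM in 0.5% DMSO, duplicates. Readout: TaqMan qRT-PCR of SULT2A1 mRNA, housekeeping-normalized. Bidirectional fit vs DMSO baseline.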

[7] = read-out: Transforming Growth Factor (TGFA), TGFA (gene 7039); experiment: LTEA_HepaRG_TGFA: Life Technologies and Expression Analysis (LTEA) Assay for Transforming Growth Factor (TGFA) using HepaRG (AID 2283532)
Method in brief: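 Gene expression of TGFA was quantified by qRT-PCR after human HepaRG cells were treated for 48 h with test chemicals (eight concentrations, highest 100 uM, 0.5% DMSO). Activity in either direction was fitted relative to DMSO.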

[8] = read-out: Transforming Growth Factor (TGFB1), TGFB1 (gene 7040); experiment: LTEA_HepaRG_TGFB1: Life Technologies and Expression Analysis (LTEA) Assay for Transforming Growth Factor (TGFB1) Transporter using HepaRG (AID 2283533)
Method in brief: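 qRT-PCR readout of TGFB1 transcript in HepaRG lysates, normalized to three housekeeping genes; gain or loss of signal fitted relative to 0.5% DMSO vehicle. Exposure: 48 h, 8-point curve from 100 uM, duplicate wells.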

TIMP1, TIMP1 (gene 7076) = experiment: LTEA_HepaRG_TIMP1: Life Technologies and Expression Analysis (LTEA) Assay for TIMP1 using HepaRG (AID 2283534)
Method in brief: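 HepaRG, 48 h exposure, 8-pt half-log series from 100 uM in 0.5% DMSO, duplicates; TIMP1 transcript by Fluidigm qRT-PCR, housekeeping-normalized; bidirectional curve fit vs DMSO baseline.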

[9] = read-out: Tumor necrosis factor receptor 1 (TNFRSF1A), TNFRSF1A (gene 7132); experiment: LTEA_HepaRG_TNFRSF1A: Life Technologies and Expression Analysis (LTEA) Assay for Tumor necrosis factor receptor 1 (TNFRSF1A) using HepaRG (AID 2283535)
Method in brief: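 HepaRG, 48 h plating then 48 h chemical exposure, serum-free induction media; 8-pt CRC from 100 uM, half-log, 0.5% DMSO vehicle, duplicates. Readout: TaqMan qRT-PCR (Fluidigm), housekeeping-gene normalized; bidirectional fit vs DMSO.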

Measured: AC50

Chain of Nuclear factor erythroid 2-related factor 2 (Homo sapiens) (Q16236 whole entry, looked up): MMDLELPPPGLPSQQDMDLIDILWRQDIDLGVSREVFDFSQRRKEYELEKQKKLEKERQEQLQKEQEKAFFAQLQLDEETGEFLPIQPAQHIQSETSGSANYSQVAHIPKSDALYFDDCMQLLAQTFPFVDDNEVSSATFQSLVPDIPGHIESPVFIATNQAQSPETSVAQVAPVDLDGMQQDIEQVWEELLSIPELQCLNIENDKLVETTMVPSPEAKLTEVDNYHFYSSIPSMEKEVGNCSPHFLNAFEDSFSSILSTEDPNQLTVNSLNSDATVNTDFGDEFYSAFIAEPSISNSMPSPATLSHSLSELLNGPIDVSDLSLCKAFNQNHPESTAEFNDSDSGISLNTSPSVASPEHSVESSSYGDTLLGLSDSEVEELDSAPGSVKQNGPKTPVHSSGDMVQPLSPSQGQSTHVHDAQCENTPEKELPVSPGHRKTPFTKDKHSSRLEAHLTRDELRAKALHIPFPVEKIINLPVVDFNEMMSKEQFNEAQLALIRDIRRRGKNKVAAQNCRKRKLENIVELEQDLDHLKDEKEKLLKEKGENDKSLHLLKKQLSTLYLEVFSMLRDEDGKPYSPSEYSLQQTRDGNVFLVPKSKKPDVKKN
Chain of Signal transducer and activator of transcription 3 (Homo sapiens) (P40763 whole entry, looked up): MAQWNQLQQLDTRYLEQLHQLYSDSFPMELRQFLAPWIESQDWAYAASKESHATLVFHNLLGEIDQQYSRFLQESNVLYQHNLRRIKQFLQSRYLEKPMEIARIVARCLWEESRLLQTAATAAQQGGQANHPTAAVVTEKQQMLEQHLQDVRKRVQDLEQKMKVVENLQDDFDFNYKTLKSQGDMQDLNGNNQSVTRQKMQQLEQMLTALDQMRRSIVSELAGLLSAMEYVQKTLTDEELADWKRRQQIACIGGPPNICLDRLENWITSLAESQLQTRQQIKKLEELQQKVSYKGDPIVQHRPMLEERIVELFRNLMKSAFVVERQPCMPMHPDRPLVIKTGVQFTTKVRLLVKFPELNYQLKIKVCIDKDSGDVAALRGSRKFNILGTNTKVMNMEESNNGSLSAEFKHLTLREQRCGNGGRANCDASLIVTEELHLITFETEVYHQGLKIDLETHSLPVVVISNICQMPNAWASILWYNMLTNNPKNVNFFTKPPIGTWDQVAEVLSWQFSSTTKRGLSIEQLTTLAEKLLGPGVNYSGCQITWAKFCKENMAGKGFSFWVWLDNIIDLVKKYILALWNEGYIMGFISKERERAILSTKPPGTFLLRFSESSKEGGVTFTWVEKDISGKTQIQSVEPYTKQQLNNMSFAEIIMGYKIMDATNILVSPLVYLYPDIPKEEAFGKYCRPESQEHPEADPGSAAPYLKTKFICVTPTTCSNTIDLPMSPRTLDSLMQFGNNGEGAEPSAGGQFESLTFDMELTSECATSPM

N#CC(Br)(Br)C(N)=O
not listed: [9]
inactive: all other assays above

CCCCCCCCCCCCCN1CC(C)OC(C)C1 (centres undefined)
not listed: [9]
inactive: all other assays above

CCCCOC(=O)c1ccccc1C(=O)OCc1ccccc1
not listed: [9]
inactive: all other assays above

O=C(Oc1ccc(Br)cc1)N1CCN2CCC1CC2
not listed: [9]
inactive: all other assays above

Nc1ccc(N=Nc2ccccc2)cc1
active: [3] 18.8 µM | [5] 11.4 µM | [6] 22.4 µM | [8] 13.1 µM | TIMP1, TIMP1 (gene 7076) 50 µM | [9] 23.4 µM
inactive: [1] | [2] | [4] | [7]

C=CCc1ccc2c(c1)OCO2
not listed: [9]
inactive: all other assays above

Nc1cc(Cl)cc(C(=O)O)c1Cl
inactive: all assays above

CNC(=O)Oc1cccc2c1OC(C)(C)C2
not listed: [9]
inactive: all other assays above

CCC[CH2][Sn]([Cl])([CH2]CCC)[CH2]CCC
active: [1] 15.8 µM | [3] 50 µM | [4] 15.3 µM | [5] 2.3 µM | [6] 1.63 µM | [7] 50 µM | [9] 50 µM
inactive: [2] | [8] | TIMP1, TIMP1 (gene 7076)

CC(C)N(Cc1ccccc1)C(=O)C(C)(C)C
inactive: all assays above

CS(=O)(=O)NC(=O)c1cc(Oc2ccc(C(F)(F)F)cc2Cl)ccc1[N+](=O)[O-]
inactive: all assays above

Nc1ccc(Cc2ccc(N)cc2)cc1
inactive: all assays above

O=[N+]([O-])C(Br)(CO)CO
inactive: all assays above

O=[N+]([O-])c1ccc(Oc2ccc(Cl)cc2Cl)cc1
inactive: all assays above

CC(C)COC(=O)c1ccccc1C(=O)OCC(C)C
inactive: all assays above

Clc1ccccc1Cl
inactive: all assays above

Cn1cc(-c2ccccc2)c(=O)c(-c2cccc(C(F)(F)F)c2)c1
active: [2] 20.9 µM | [6] 9.92 µM
inactive: all other assays above

CC(C)(C)OOC(C)(C)CCC(C)(C)OOC(C)(C)C
not listed: [2] | [9]
inactive: all other assays above

Oc1ccccc1Cl
inactive: all assays above

CCOC(=O)[C@]1(c2ccccc2)Oc2ccccc2[C@@H]1N
active: [5] 90.6 µM | [6] 93.2 µM | [7] 70.9 µM | [9] 90.8 µM
not listed: TIMP1, TIMP1 (gene 7076)
inactive: all other assays above

Nc1ccc(Cl)cc1N
active: [1] 78 µM | [2] 12.2 µM | [3] 21.6 µM | [5] 20.9 µM | [6] 35.4 µM | [7] 16.1 µM | [8] 12.9 µM | [9] 50 µM
inactive: [4] | TIMP1, TIMP1 (gene 7076)

OCCCl
inactive: all assays above

CC(C)(OOC(C)(C)c1ccccc1)c1ccccc1
inactive: all assays above

CO[C@@H]1[C@H](OC(=O)NC(=O)CCl)CC[C@]2(CO2)[C@H]1[C@@]1(C)O[C@@H]1CC=C(C)C
inactive: all assays above

COc1cc(C=O)cc2c1[C@H](COC(N)=O)[C@]1(OC(C)=O)ON2C[C@H]2[C@@H]1N2C(C)=O
active: [2] 93.1 µM | [3] 93.4 µM | [5] 0.733 µM | [7] 1.46 µM | [8] 3.38 µM | TIMP1, TIMP1 (gene 7076) 2.63 µM
inactive: [1] | [4] | [6] | [9]

ClC1=C(Cl)[C@]2(Cl)[C@H]3[C@H]([C@@H]4C=C[C@H]3C4)[C@@]1(Cl)C2(Cl)Cl
not listed: [2] | [9]
inactive: all other assays above

Clc1ccc(C(c2ccc(Cl)cc2)C(Cl)(Cl)Cl)cc1
active: [3] 17 µM
inactive: all other assays above

CCCCC(CC)COC(=O)c1ccc(C(=O)OCC(CC)CCCC)c(C(=O)OCC(CC)CCCC)c1 (centres undefined)
inactive: all assays above

Cc1ccc(N)cc1
inactive: all assays above

O=C(O)C1C2CCC(O2)C1C(=O)O (centres undefined)
active: [5] 69 µM | [6] 76 µM | [8] 35.1 µM
inactive: all other assays above

Nc1ccc(Oc2ccc(N)cc2)cc1
inactive: all assays above

OCCCBr
inactive: all assays above

CCCSC(=O)N(CCC)CCC
inactive: all assays above

N#CC(Br)Br
not listed: [6]
inactive: all other assays above

O=C(N[C@H](c1ccccc1)[C@@H]1CN2CCC1CC2)c1c(Cl)ccc(C(F)(F)F)c1Cl
active: [2] 71.5 µM | [4] 83.3 µM | [5] 73.9 µM | [6] 73.2 µM | [7] 46.2 µM | [8] 46.2 µM | TIMP1, TIMP1 (gene 7076) 64.9 µM | [9] 73.9 µM
inactive: [1] | [3]

c1ccc(N=Nc2ccccc2)cc1
not listed: [4] | [9]
inactive: all other assays above

CCN(CC)CCO
inactive: all assays above

CCCCCCCCn1sccc1=O
active: [5] 84.1 µM
inactive: all other assays above

COC(=O)c1ccccc1N
inactive: all assays above

CCCCCCCCOC(=O)c1ccc(C(=O)OCCCCCCCC)c(C(=O)OCCCCCCCC)c1
not listed: [5] | [9]
inactive: all other assays above

Brc1ccc(Oc2ccccc2)cc1
inactive: all assays above
